Source: PubChem (several laboratories)
HSF1 activator: HSF-1 activators, primary screen, NIH3T3-HGL cells, MG132 stress, luminescence, single point | NIH3T3-HGL HSF-1 luciferase reporter, 8 h; 100% = twice DMSO control signal | activation, % at 9 µM | 300,000 tested, 1.7% active | AID 504408, 2011;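 active = mean replicate activation of at least 50% with a set share of replicates each reaching 50%; inconclusive = only one of those two conditions met; inactive = mean below 50% and too few replicates reaching it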;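 note: 0% = median of the neutral control wells and 100% = twice that signal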
dFosB act: activators of delta FosB homodimer, primary screen, biochemical, fluorescence polarization, TAMRA-CDK5 oligo, single point | purified delta FosB; percent of positive-control signal above neutral wells | 340,000 tested, 0.99% active | activation, % at 25 µM | Protein FosB (Mus musculus), P13346 | AID 493131, 2011;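 active = mean activation above about 17%, with every replicate also reaching it, limit read from the data, passing the limit was not always enough; inconclusive = only one of the two conditions met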
Target sequence (P13346 whole entry, looked up): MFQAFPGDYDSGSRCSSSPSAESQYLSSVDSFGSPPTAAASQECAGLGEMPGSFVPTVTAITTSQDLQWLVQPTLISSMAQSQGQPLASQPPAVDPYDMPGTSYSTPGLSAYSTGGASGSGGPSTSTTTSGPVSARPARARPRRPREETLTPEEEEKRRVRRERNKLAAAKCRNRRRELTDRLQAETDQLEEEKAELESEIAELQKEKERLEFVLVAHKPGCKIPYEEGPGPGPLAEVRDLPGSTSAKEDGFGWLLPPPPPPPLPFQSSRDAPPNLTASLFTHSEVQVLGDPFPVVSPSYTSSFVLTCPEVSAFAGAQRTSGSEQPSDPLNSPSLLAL
MPTP block: mitochondrial permeability transition pore inhibitors, primary screen, biochemical, isolated mouse mitochondria, absorbance. Ca2+ swelling absorbance, 30 min. inhibition, % at 10 µM. 360,000 tested, 1.4% active. AID 602449, 2012;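 active = inhibition of 50% or more, scaled per plate between neutral and stimulator controls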;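 note: 0% = DMSO wells given calcium and 100% = 1 mM EGTA wells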
Platelet DG rel: inhibitors of platelet dense granule secretion, primary screen, cell-based, MLPCN, human platelets; human platelet-rich plasma, SFLLRN dense granule ATP release, luminescence; inhibition, %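 (compounds screened at 7.5 µM in platelet-rich plasma)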; 300,000 tested, 0.22% active; AID 1663, 2009;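 active = mean replicate score, as percent of positive control, at or above 50; inconclusive = mean below 50 but at least one replicate at or above 50; inactive = mean and every replicate below 50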
HSP90 refold inh: HSP90 inhibitors, primary screen, cell lysate, luminescence. Rabbit reticulocyte lysate, luciferase refolding luminescence, 3 h. 290,000 tested, 0.91% active. inhibition, % at 5.6 µM. AID 1789, 2009;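 active = inhibition above the screen-wide mean plus 3 SD, computed separately per campaign, cut at about 16% in these data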;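 note: 0% = DMSO wells and 100% = 60 µM geldanamycin wells; inhibitors lower the luminescence because luciferase stays unfolded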
HSF1 inhib: HSF1 inhibitors in luciferase reporter cells, primary screen, cell-based, NIH3T3, luminescence; NIH3T3-HGL HSE-luciferase, MG132-induced, luminescence 8 h; hits give low values; activity change, negative = inhibition, % at 7.5 µM (by protocol); 300,000 tested, 0.77% active; AID 2098, 2009;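 active = more than half of replicate wells show activity change below -50%, luminescence cut by over half; inconclusive = some wells, but at most half, below -50%; inactive = no replicate well below -50%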;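 note: luciferase reports HSF-1 transcriptional activity via heat shock element; 0% = median of DMSO wells and -100% = zero luminescence signal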
Rh123 counter: fluorescence retest of MPTP screen hits in isolated mitochondria, single concentration. shares compounds with MPTP block. membrane potential, Rhodamine 123 fluorescence. inhibition, % at 10 µM. 5,000 tested, 78% active; in the data active = inhibition above about 22%;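 note: 0% = DMSO vehicle and 100% = positive control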
MPTP swell DR: mitochondrial permeability transition pore inhibitors, dose response, biochemical, absorbance, uHTS hits | 780 tested, 58% active | AID 651561, 2012 | IC50, µM | isolated mitochondria swelling | shares compounds with MPTP block; in the data active = IC50 below about 20 µM
MPTP cs DR: fluorescent counter-screen in isolated mitochondria, dose response, counter-screen for MPTP inhibitor project, biochemical, fluorescence, uHTS hits; shares compounds with MPTP block; isolated mitochondria counterscreen, fluorescence read-out; IC50, µM; 780 tested, 49% active; AID 651564, 2012; in the data active = IC50 below about 80 µM
* hit, by the source's call; i = inactive; ? = inconclusive; · = no result given; + = active, no number. Most compounds without a hit are left out; they make up all but 4.9% or so of the library.

SMILES	HSF1 activator	dFosB act	MPTP block	Platelet DG rel	HSP90 refold inh	HSF1 inhib	Rh123 counter	others
CC(C)COc1ccc(CNC(=S)Nc2ccccc2)cc1Cl	19.7	-4.9	74.3*	-6.7	-2.9	7.5	86.0*
O=C(Nc1ccccc1)N1CCCC(c2nc(-c3ccc(F)cc3)no2)C1 (stereo unspecified)	-12.8	-11.0	-2.0	4.6	1.5	2.9	·
O=C(C=Cc1ccccc1Cl)c1ccccc1	·	-13.7	-1.5	·	·	·	·
Cn1c(C(C#N)C(=O)c2sc3ccccc3c2Cl)nc2ccccc21 (stereo unspecified)	-55.3	3.5	-0.8	-3.5	1.9	-46.7	·
Cc1cc(C)cc(NC(=O)C2(c3ccccc3)CC2(Cl)Cl)c1 (stereo unspecified)	3.5	-1.7	70.7*	-0.7	1.9	-5.2	75.8*
COc1ccc(CNC(=O)C(=O)NCCC2CCCCN2S(=O)(=O)c2cccs2)cc1 (stereo unspecified)	27.0	-6.4	0.6	2.0	·	4.2	·
CC1OC2(OC1C)C(=O)Nc1ccccc12 (stereo unspecified)	-15.9	-3.4	+	3.0	5.8	-0.2	-2.5	MPTP swell DR=>100;MPTP cs DR=>80
O=C(c1ccc2nc(N3CCOCC3)sc2c1)N1CCCC1	8.0	-2.1	0.3	4.1	-3.5	5.0	·
COc1ccccc1C(CNC(=O)c1ccc(C)c(S(=O)(=O)N2CCCCC2)c1)N1CCCC1 (stereo unspecified)	·	-3.2	-0.8	·	·	·	·
Cc1cc(C)c(S(=O)(=O)N2CCOC2CNC(=O)C(=O)NCc2ccco2)c(C)c1 (stereo unspecified)	-6.5	-9.0	-2.3	28.3	-0.7	2.6	·
c1ccc(-c2cnn3c(-c4ccccc4)c(-c4ccccc4)nc3n2)cc1	·	1.0	-1.3	·	0.5	·	·
CN1CCN(c2ccc(S(=O)(=O)N3CCCCC3)cc2NC(=O)c2ccc3ccccc3c2)CC1	10.5	-23.3	66.7*	17.9	-4.8	-3.7	-14.6	MPTP swell DR=14.3*;MPTP cs DR=>80
O=C(Nc1ccccc1)c1cc([N+](=O)[O-])ccc1NC1CCCCC1	6.8	1.4	51.1*	11.3	-4.7	14.0	-0.8	MPTP cs DR=>80
Cc1ccc(NC(=O)c2nnn(CC(=O)Nc3ccccc3)c2N)cc1C	8.5	0.0	1.9	-2.0	-2.5	7.9	·
Cc1ccc(CNC(=S)Nc2ccc(C)c([N+](=O)[O-])c2)cc1	15.6	8.6	102.5*	-0.2	2.7	20.0	97.5*
CC(=O)c1c(C)[nH]c(C(=O)Nc2nc(-c3ccc(-c4ccccc4)cc3)cs2)c1C	14.0	-4.1	93.8*	-7.8	2.7	13.0	69.1*
CSc1ccccc1NC(=S)Nc1cccc(C(F)(F)F)c1	1.4	2.9	94.4*	-2.1	-0.5	10.9	92.3*
COC(=O)CSc1nnc([C@H](Cc2ccccc2)NC(=O)OC(C)(C)C)o1	-18.9	2.4	0.3	27.0	-2.5	-5.7	·
Cc1nc(OCc2ccccc2)c2ccccc2n1	-5.7	-12.1	71.8*	2.8	-9.8	-7.0	14.9	MPTP swell DR=11.7*;MPTP cs DR=26.7*
Cc1nc2ccc(NS(=O)(=O)c3ccc(Br)cc3)cc2s1	·	-9.3	80.8*	·	·	·	98.7*
Cc1cccnc1N(C(=O)Nc1ccccc1)C1=NCC(C)(C)S1	-15.4	4.0	-0.3	-1.9	1.2	0.1	·
CCCCCc1ccc(-c2cn(CN3C(=O)c4ccccc4C3=O)nn2)cc1	-6.2	3.3	71.2*	6.8	-4.1	-1.1	10.9	MPTP swell DR=<0.2*;MPTP cs DR=<2.5*
CCCNC(=S)Nc1ccc(Oc2ccccc2)cc1	-23.5	-1.4	58.1*	-9.7	-1.9	-20.1	64.5*
Cc1cccc(Nc2nnc(SCc3cn4ccsc4n3)s2)c1	1.5	-2.8	76.0*	-0.2	4.2	-0.2	-1.1	MPTP swell DR=>100;MPTP cs DR=>80
O=C(COc1ccc2ccccc2c1)Nc1cccc(C(=O)Nc2ccccc2C(=O)O)c1	7.0	-16.2	79.0*	11.0	-5.4	-10.7	57.0*
SMILES	HSF1 activator	dFosB act	MPTP block	Platelet DG rel	HSP90 refold inh	HSF1 inhib	Rh123 counter	others
CCc1ccccc1NC(=O)Nc1cccc(F)c1	12.8	-5.2	75.7*	-7.1	-3.7	4.0	80.8*
CCOC(=O)C[C@H]1c2ccc(C(F)(F)F)cc2S(=O)(=O)N1C(C)(C)C	-12.2	0.8	-0.1	-1.8	·	-1.6	·
CCSc1nnc(NC(=O)C(CC)(C(F)(F)F)C(F)(F)F)s1	0.6	4.4	54.2*	-12.6	-1.6	3.0	106.4*
Cc1ccc2oc(=O)c(/C=C(\O)C(C)(C)C)nc2c1	19.9	8.3	-0.9	5.5	1.1	-0.7	·
CC1CCC(=C(C#N)C(=O)Nc2cccc(Cl)c2)CC1 (stereo unspecified)	33.5	-4.9	86.5*	-0.5	0.2	18.3	84.4*
O=C(Nc1cccc(Cl)c1)Nc1cc(S(=O)(=O)N2CCCCC2)ccc1Cl	3.1	-5.5	84.2*	-4.4	-1.7	6.0	62.8*
CCOc1ccccc1OCCC(=O)NNC(=O)Cn1nc(C)cc1C	-1.4	3.4	-0.9	-11.1	·	0.2	·
COc1cccc(NC(=O)C2CC2)c1	-8.0	-4.6	-0.3	4.6	·	-3.5	·
CN(C)c1cc[n+](CC(=O)Nc2ccc(Oc3ccccc3)cc2)cc1	-7.4	-11.2	70.4*	0.5	-2.5	-2.5	55.8*
O=[N+]([O-])c1ccc(C=CC=Cc2ccccc2)cc1	·	·	2.8	·	·	·	·
COc1cccc(NC(=O)c2ccncc2)c1	2.2	0.5	0.1	-6.1	-2.4	1.9	·
Cc1ccc(NC2=CC(=O)C(=O)c3ccccc32)c(C)c1	·	3.9	4.8	·	·	·	·
